LDHA block = LDHA (human) enzyme inhibition | purified LDHA, NADH/diaphorase-resazurin fluorescence; hits give low values | activity change, % (values are at about 110 or 230 µM) | actives 0.15% (n = 480,000) | P00338; in the data active means activity change below about -30%; inconclusive means mostly about -25% to -30%;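 further: plate controls were DMSO wells for no effect and wells without enzyme for full effect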
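Human LDH5 (2 nM) was incubated with 0.06 mM NADH and 0.2 mM pyruvate for 5 min at room temperature in Tris pH 7.4. Remaining NADH was coupled through diaphorase/resazurin, and resorufin fluorescence was read at 0 and 20 min.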
RORg inh = ROR gamma (mouse) transcription inhibition | P51450 | Drosophila S2 Gal4-RORgamma UAS-luciferase reporter, 20 h | Potency, µM (doses to about 53.6 µM), for the others: at the highest dose activity change, negative = inhibition, usual class: inhibitors | actives 5.4% (n = 310,000) | AID 2551; further: potency means the concentration at half of the fitted maximal effect; nearly all actives have a fitted effect of over 60% in size
Target sequence (P51450 whole entry, looked up, the tested form may be a part): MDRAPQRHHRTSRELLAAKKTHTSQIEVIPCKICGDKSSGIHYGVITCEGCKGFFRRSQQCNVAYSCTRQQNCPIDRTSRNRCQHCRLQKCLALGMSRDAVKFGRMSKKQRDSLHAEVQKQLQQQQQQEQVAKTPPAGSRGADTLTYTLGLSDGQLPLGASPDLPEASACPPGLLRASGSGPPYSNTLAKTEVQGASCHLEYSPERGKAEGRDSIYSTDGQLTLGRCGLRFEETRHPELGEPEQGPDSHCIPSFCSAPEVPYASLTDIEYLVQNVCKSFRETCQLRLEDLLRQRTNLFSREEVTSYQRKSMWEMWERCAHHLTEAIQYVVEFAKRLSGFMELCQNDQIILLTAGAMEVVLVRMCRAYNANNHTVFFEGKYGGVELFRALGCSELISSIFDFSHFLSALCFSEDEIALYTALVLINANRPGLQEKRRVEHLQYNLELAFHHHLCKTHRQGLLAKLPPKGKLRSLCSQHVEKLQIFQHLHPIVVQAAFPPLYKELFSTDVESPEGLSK
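A Gal4/UAS one-hybrid system in insect cells: metallothionein-promoter Gal4–ROR gamma fusion plus Photinus luciferase reporter. Copper sulfate 700 uM final, 20 hr ambient incubation, luminescent detection after 10 min with reagent.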
IL1B secr inh = inflammasome signaling inhibition, IL-1 beta readout; THP-1 LPS/ATP IL-1B secretion, AlphaLISA, 16 h; hits give low values; activity change, % at 57.5 µM; actives 4.7% (n = 360,000); AID 743279; in the data active means activity change below about -50%; inconclusive means mostly about -30% to -49%
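Secreted IL-1B measured by AlphaLISA bead assay after 16 h compound exposure of THP-1 cells; compounds (final up to 57.5 uM) added 1 h before LPS (250 ng/mL) and ATP (1.25 mM) stimulation; lower signal means less secretion.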
DT40 TDP1 no CPT = qHTS for Inhibitors of human tyrosyl-DNA phosphodiesterase 1 (TDP1): qHTS in cells in absence of CPT; DT40 Tdp1-/- hTDP1 cells, no CPT, ATP luminescence, 48 h; Potency, µM (series often up to 46.2 µM), inactives show at the top dose activity change, negative = growth inhibition, usual class: inhibitors; actives 15% (n = 420,000); AID 686978, 2013; further: potency means the concentration at half of the fitted maximal effect; nearly all actives have a fitted effect of over 55% in size
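Cells were dispensed at 400 per well, compounds added by pin tool, plates incubated ≥48 hr at 37 °C, then CellTiter-Glo added for 30 min at room temperature before luminescence reading. Line: DT40 Tdp1-/- complemented with hTDP1; camptothecin omitted.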
Gal4-VP16 FLuc = inhibits Gal4-VP16 luciferase reporter, ROR gamma counter-screen; Drosophila S2 Gal4-VP16 UAS-luciferase, luminescence, 20 h; Potency, µM (highest dose often 53.6 µM), for inactives: top-dose activity, negative = inhibition, hits mostly inhibitors; actives 3.5% (n = 310,000); AID 2546;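 further: Gal4-VP16 expression switched on by copper sulfate through the metallothionein promoter; potency means the concentration at half of the fitted maximal effect; nearly all actives have a fitted effect of over 50% in size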
TDP1 cell CPT = growth inhibition of DT40 Tdp1-/-;hTDP1 cells with camptothecin (screen for TDP1 inhibitors) | chicken DT40 Tdp1-/-;hTDP1 cells + 20 nM CPT, ATP luminescence, 48 h | Potency, µM (highest dose often 46.2 µM), for inactives: top-dose activity change, negative = growth inhibition, actives largely listed as inhibitors | actives 12% (n = 420,000); further: potency means the concentration at half of the fitted maximal effect; nearly all actives have a fitted effect of over 55% in size
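Chicken DT40 Tdp1-/- cells complemented with human TDP1, 400 cells/well, exposed to compounds plus 20 nM camptothecin for at least 48 h at 37 C; viability read as ATP content by CellTiter-Glo luminescence.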
The depositor's hits bear a star; ? = inconclusive; · = not tested or not shown; [ ] = remark or other dose. Sampled rows, rich in hits. Any-hit rate of the full collection: about 18%. Unless noted, the call rests on the fitted dose curve; in most records, active means well fitted curve in the direction sought with a large enough effect; inconclusive means small, poorly fitted or top-dose-only effect, or another doubt; inactive means no such curve, though single readings can be large; an effect the other way counts as inactive or inconclusive. Unless noted, on the % scale 0 is the no-effect control and ±100 the full control effect.

SMILES | LDHA block | RORg inh | IL1B secr inh | DT40 TDP1 no CPT | Gal4-VP16 FLuc | TDP1 cell CPT
O=C(CSc1nc2ccccc2c(=O)[nH]1)N1CCCCC1 | -7.5 | 19.7% | 13.1 | 0.5% | 9.8% | -25.0%
OCCCNC(=S)Nc1ccc(Br)cc1 | 2.9 | · | · | · | · | ·
COc1ccc(NC(=O)c2nc(C)c(C3(C)CC(c4ccccc4)=NO3)s2)cc1 (configuration not stated) | -5.0 | -21.9% | 54.4 | 5.8µM* | -1.9% | 1.03µM*
CCOC(=O)c1cc(OC)c2cccc(CN3CCCC(C)(C(=O)NCCOC)C3)c2c1 (configuration not stated) | 9.0 | · | 0.0 | 6.51µM* | · | 9.2µM*
Cc1ccccc1NC(=O)CN1CCN(C)CC1 | -16.6 | -16.1% | 6.3 | -9.3% | -2.7% | 6.0%
O=C(NCC1CCCO1)C(C(=O)c1ccccc1)n1ccccc1=O (configuration not stated) | -1.7 | -29.8% | 8.2 | 10.3µM* | -7.2% | ?
CN(C)c1cccc2c1c(NC(=O)c1ccc(F)cc1)nn2C | 10.6 | -17.4% | 25.6 | ? | -5.2% | ?
O=C(Cc1n[nH]c(=O)c2ccccc12)NCc1ccccc1CN1CCCC1 | 4.8 | · | · | · | · | ·
CCOc1ccc(N2CC(C(=O)N(C)CC(=O)NCc3ccco3)CC2=O)cc1 (configuration not stated) | 13.0 | · | · | · | · | ·
O=c1c(C(c2nnnn2C2CCCCC2)N2CCCCC2)coc2ccc(Cl)cc12 (configuration not stated) | -11.7 | -7.7% | -19.5 | 20.6µM* | -3.6% | ?
Cc1ccc(CC(=O)Nc2ccccc2-c2ccccc2)cc1C | 0.1 | -0.4% | 7.4 | ? | 0.9% | ?
O=C(COc1ccccc1Cl)c1ccc2ccccc2c1 | 12.1 | · | · | · | · | ·
CCOC(=O)c1cc(OC)c2cccc(CN3CCC(C)(C(=O)NCCOC)C3)c2c1 (configuration not stated) | -0.3 | · | 11.7 | ? | · | ?
COc1ccc(CCC2CCNCC2)cc1 | -8.9 | -6.5% | -8.2 | 18.4µM* | -17.9% | ?
COCCn1c(SCc2ccc(Cl)cc2)nnc1-c1ccncc1 | -0.9 | · | · | · | · | ·
Cc1ccc(CN=C(N)Nc2nc(C)cc(C)n2)cc1 | -5.5 | 1.2% | -52.1* | 3.26µM* | -2.0% | 6.51µM*
CC1CCN(S(=O)(=O)c2ccc(NC(=O)C3CC3)cc2)CC1 | -3.3 | 13.8% | 16.5 | -23.5% | 0.9% | ?
Cn1nc(Oc2nc(N3CCCCC3)nc(N3CCOCC3)n2)ccc1=O | -3.7 | · | · | · | · | ·
CCCCN1CC(C(=O)Nc2ccc(C(=O)Nc3ccc(Br)cc3C)cc2)CC1=O (configuration not stated) | 8.5 | · | · | · | · | ·
Cc1ccc(-c2cnc(C3CC3)o2)cc1S(=O)(=O)Nc1ccc(F)cc1Cl | -1.0 | · | · | 25.9µM* | · | ?
CNS(=O)(=O)c1ccc(C(=O)N2CCCC2c2ccc3c(c2)OCCCO3)cc1 (configuration not stated) | -9.3 | · | · | · | · | ·
O=C(NCc1cccnc1)/C(=C/c1ccc(-c2cccc(Cl)c2)o1)S(=O)(=O)c1ccccc1 | -2.3 | 11.2µM* | -105.9* | ? | ? | ?
Cc1ccc(-c2csc(/C=C/c3cccc(O)c3)n2)cc1 | 7.0 | · | · | · | · | ·
COc1ccccc1CCC(=O)Nc1ccc2c(c1)c(=O)n(C)n2C | -1.8 | · | 0.0 | -18.5% | · | ?
O=[N+]([O-])c1cccc(-c2ccc(/C=N/NC(=S)NCc3ccco3)o2)c1 | -12.0 | 0.447µM* | -10.6 | 16.4µM* | 3.16µM* | 23.1µM*
SMILES | LDHA block | RORg inh | IL1B secr inh | DT40 TDP1 no CPT | Gal4-VP16 FLuc | TDP1 cell CPT
Cc1ccc(NC(=O)NCc2ccc3c(c2)OCO3)cc1C | -5.0 | -24.0% | -62.7* | -22.8% | 3.6% | 5.1%
COc1cccc(CN2CCC(C(=O)Nc3ccc(-c4cccc(C)c4)cc3)CC2)c1O | 2.0 | ? | 0.0 | 16.4µM* | ? | 16.4µM*
CN(Cc1ccc(F)cc1)C(=O)c1cc(S(=O)(=O)N2CCCCC2)ccc1N1CCOCC1 | -1.8 | · | -5.1 | 16.4µM* | · | ?
COc1ccc(Nc2nc3ccccc3nc2NS(=O)(=O)c2ccc(C)cc2)cc1 | -7.1 | · | · | · | · | ·
CC(C)(C)c1ccc(C(=O)NC(Nc2cccc(C(F)(F)F)c2)C(Cl)(Cl)Cl)cc1 (configuration not stated) | -2.5 | · | · | · | · | ·
COc1ccc(C2C(C(C)=O)=C(C)Oc3ncn4nc(-c5cccnc5)nc4c32)cc1 (configuration not stated) | 4.6 | · | · | · | · | ·
Cc1ccc(S(=O)(=O)N2CCCCC2)cc1NCC(=O)N1CCN(C(=O)c2cccs2)CC1 | 20.1 | · | · | · | · | ·
CCc1ccc(-c2cn3c(n2)sc2cc(C(=O)NCCc4ccc(OC)cc4OC)ccc23)cc1 | -2.0 | · | · | 16.4µM* | · | 23.1µM*
Cc1cc(C)c2oc(C(=O)Nc3ccc(OC(F)F)cc3)cc(=O)c2c1 | -0.6 | · | · | · | · | ·
Cc1ccc2oc(-c3cc(NC(=O)CC(C)C)ccc3Cl)nc2c1 | -6.0 | · | · | 11.6µM* | · | 10.3µM*
COCc1ccc(C(=O)Nc2cccc(C(=O)Nc3cccc(C(F)(F)F)c3)c2)cc1 | -10.4 | · | · | · | · | ·
COc1ccccc1N/C=C/c1onc(C)c1[N+](=O)[O-] | -6.6 | 11.2µM* | -17.2 | ? | ? | -28.7%
Fc1ccc(NC(=S)SCc2ccc3c(c2)OCO3)cc1F | 2.7 | · | 10.8 | 18.4µM* | · | ?
Cc1c(Br)cccc1NC(=O)C1(C)CCN1Cc1ccccc1OC(F)F (configuration not stated) | 5.5 | · | -1.5 | ? | · | 25.9µM*
CC(C)(C)c1ccc(C(=O)Nc2ccc(F)c(F)c2F)cc1 | -2.2 | · | · | · | · | ·
CNC(=S)N(Cc1ccc(OC)cc1)C1CC(=O)N(c2ccc(Cl)cc2)C1=O (configuration not stated) | 1.6 | 7.7% | -21.9 | 18.4µM* | ? | 16.4µM*
C[n+]1cccc(C(=O)N=S(C)C)c1 | 7.8 | · | · | · | · | ·
COc1cccc(C(=O)Nn2c(-c3cccs3)nc3ccccc3c2=O)c1OC | 2.3 | ? | 25.4 | ? | -2.6% | -19.5%
N#CCC(=O)N/N=C/c1ccc(Sc2nc3ccccc3s2)o1 | -47.9* | ? | 10.9 | -27.1% | -4.8% | 0.8%
CCCn1c(COc2cccc(C)c2)nc2ccccc21 | 2.6 | · | · | 20.6µM* | · | ?
Cc1cccc(C)c1NC(=O)CN1C(=O)S/C(=C\c2cccn2C)C1=O | -8.1 | 32.3% | -18.8 | -20.8% | -9.0% | -24.1%
